Assay results from PubChem BioAssay AID686978 (National Center for Advancing Translational Sciences (NCATS), 2013).
Screen size: about 420,000 compounds; about 64,000 (15%) were called active. Not shown: some 27% with an inconclusive outcome. A selection follows. Unmarked numbers belong to inactive results. Calls come from the whole dose curve; as a rule, active = well fitted inhibition curve with a large enough effect; inconclusive = small, poorly fitted or top-dose-only effect; inactive = flat fitted curve, though single readings scatter.
% is set by controls: 0 for no effect and ±100 for the full control effect; potency is the fitted concentration of half-maximal effect.

Test: qHTS for Inhibitors of human tyrosyl-DNA phosphodiesterase 1 (TDP1): qHTS in cells in absence of CPT; note: nearly all actives have a fitted effect of over 55% in size
Details: DT40 Tdp1-/- hTDP1 cells, no CPT, ATP luminescence, 48 h; activity change, negative = growth inhibition: at 46.2 µM (top of the series)
Method in brief: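 Growth of hTDP1-complemented DT40 Tdp1-knockout cells is measured by ATP luminescence after at least 48 hr compound exposure at 37 °C, with DMSO substituting for the 20 nM CPT used in the parallel screen.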
In the case of `O=C(NCC(=O)N1CCN(c2ccccc2F)CC1)c1cccs1`, the “activity change, negative = growth inhibition” value is reported as 6.86%. In the case of `CCOC(=O)c1cnn(Cc2ccccc2Cl)c1N`, the “activity change, negative = growth inhibition” value is reported as -12.2%. In the case of `OCCC1CN(Cc2ccccc2-c2ccco2)CCN1Cc1ccsc1` (stereo not given), the “activity change, negative = growth inhibition” value is reported as -34.4%. With `Cc1cccc(N=C2NN=C(c3c[nH]c4ccccc34)CS2)c1` the “activity change, negative = growth inhibition” value was -13.4%. In the case of `COc1ccc(-n2ncc3c2CC(C)(C)CC3NC(=O)CCc2c(C)noc2C)cc1` (stereo not given), the “activity change, negative = growth inhibition” value is reported as -10.3%. With `CCOC(=O)C1CCN(Cc2c(C(=O)N3CCOCC3)nc3c(C)cccn23)CC1` the “activity change, negative = growth inhibition” value was -8.96%. For `O=C(NC(=S)NC1CCS(=O)(=O)C1)c1cccc([N+](=O)[O-])c1` (stereo not given), the “activity change, negative = growth inhibition” value was 41.6%. In the case of `CC(C)Oc1ccc(CCc2nnc(SCC(=O)O)n2-c2ccccc2)cc1`, the “activity change, negative = growth inhibition” value is reported as 5.27%. With `COc1ccccc1CNc1ncncc1-c1cccc(NS(C)(=O)=O)c1` the “activity change, negative = growth inhibition” value was 19.5%. For `CCC(C)NC(=O)C1CCC(=O)N1Cc1ccc(C)cc1` (stereo not given), the “activity change, negative = growth inhibition” value was 4.13%. For `O=C(CCC(=O)N/N=C/c1ccc(Br)o1)N/N=C/c1ccc(Br)o1`, the “activity change, negative = growth inhibition” value was 1.16%. In the case of `Cc1cc(/C=N/NC(=O)c2cccnc2)c(C)n1CC(C)C`, the “activity change, negative = growth inhibition” value is reported as -0.506%. For `O=C(CCS(=O)(=O)c1ccccc1)N(Cc1cccnc1)c1nc2c(F)cccc2s1`, the Potency was 2.31 µM (active). With `CC(CCc1ccccc1)NC(=O)COC(=O)c1ccc(F)cc1` (stereo not given) the “activity change, negative = growth inhibition” value was -0.972%. With `Fc1ccc2[nH]c3c(N4CCSCC4)ncnc3c2c1` the Potency was 9.2 µM (active). In the case of `COc1ccc(C(=O)Nc2nonc2-c2ccc(OC)c(OC)c2)cc1Cl`, the Potency is reported as 23.1 µM (active). With `CN1C(=O)c2ccc(C(=O)Nc3ccc(Br)cn3)cc2C1=O` the “activity change, negative = growth inhibition” value was 12.5%. With `Cc1cc[n+](C2CCCCC2)cc1` the Potency was 15.8 µM (active). For `Cc1cc(S(=O)(=O)NC2CCCC2)ccc1-n1cnnn1`, the “activity change, negative = growth inhibition” value was -3.77%. For `CCCc1ccc(C(=O)COC(=O)CN2C(=O)NC3(CCCCC3C)C2=O)cc1` (stereo not given), the “activity change, negative = growth inhibition” value was 13.5%. For `CC1(C)C(=O)Nc2ccccc2N1C(=O)COC(=O)Cn1cnc2ccccc2c1=O`, the “activity change, negative = growth inhibition” value was -10.5%. For `COc1cc(N2C(=O)CC3(CCCC3)CC2=O)cc(OC)c1OC`, the “activity change, negative = growth inhibition” value was 2.17%. In the case of `CC(C)(C)c1ccc(C(=O)C[N+]2(C)CCCc3ccccc32)cc1` (stereo not given), the Potency is reported as 1.58 µM (active). For `CC(=O)NC1(c2cccc(F)c2)CCN(CC(=O)NC(C)C)CC1`, the “activity change, negative = growth inhibition” value was -3.98%. With `Cc1ccc(Cc2c(-c3ccco3)nc3ccc(Cl)cn23)cc1` the Potency was 11.6 µM (active). With `C=CCn1c(SCc2ccc(C(=O)NCCO)cc2)nc2ccccc2c1=O` the “activity change, negative = growth inhibition” value was -14.1%. With `CCOC(=O)NC(C(F)(F)F)(C(F)(F)F)P(=O)(c1ccccc1)c1ccccc1` the “activity change, negative = growth inhibition” value was -26.8%. For `COC(=O)CSC1=C(C#N)C(c2ccccc2OC)C(C(=O)OC)C(=O)N1` (stereo not given), the “activity change, negative = growth inhibition” value was -2.46%. For `CCN(CC)C(=O)N1CCN(C(=O)c2ccc(C)cn2)CC1`, the “activity change, negative = growth inhibition” value was -5.87%. For `O=C(Nc1nc2c(F)cc(F)cc2s1)C1COc2ccccc2O1` (stereo not given), the “activity change, negative = growth inhibition” value was -25.4%. For `O=C(O)C1CCCCC1C(=O)N1CCN(S(=O)(=O)c2ccc(F)cc2)CC1` (stereo not given), the “activity change, negative = growth inhibition” value was 2.92%. With `CCCCn1nnnc1C(c1ccccc1)N1CCN(c2ccccc2OC)CC1` (stereo not given) the Potency was 20.6 µM (active). In the case of `O=C(Nc1ccnn1C1CCN(C/C=C/c2ccc(F)cc2)CC1)C1CCCC1`, the “activity change, negative = growth inhibition” value is reported as -24.1%. With `CCCCN(C)c1ccc([N+](=O)[O-])cc1` the “activity change, negative = growth inhibition” value was -12.2%. In the case of `Cc1cc(C)n2nc(C(=O)Oc3ccc4c(c3)OCO4)nc2n1`, the “activity change, negative = growth inhibition” value is reported as -23.2%. With `CCCCC(=O)N(c1ccc(OC)cc1)C1C=CS(=O)(=O)C1` (stereo not given) the “activity change, negative = growth inhibition” value was -8.95%. With `Cc1cc(-c2ccc(S(=O)(=O)N3CCN(c4cccc(C(F)(F)F)c4)CC3)s2)on1` the “activity change, negative = growth inhibition” value was -7.52%. For `O=C(C1CCN(S(=O)(=O)c2cnc[nH]2)CC1)N1CCN(Cc2ccc3c(c2)OCO3)CC1`, the Potency was 20.6 µM (active). For `CS(=O)(=O)N(C(=O)NC(=O)NC1CCS(=O)(=O)C1)C1CCCCC1` (stereo not given), the Potency was “inactive”. With `CC(C)Cc1nnc(NC(=O)CCc2ccccc2)s1` the “activity change, negative = growth inhibition” value was -6.82%. For `CC(=O)Nc1ccc(Oc2ccc3c(c2)C(=O)NC3=O)cc1`, the “activity change, negative = growth inhibition” value was 6.04%. In the case of `CCCCc1c(O)nc2n(c1=O)CCS2`, the “activity change, negative = growth inhibition” value is reported as -13.1%. In the case of `COc1cc(OC)c(C(=O)Nc2ccc(N(C)C)cc2)cc1OC`, the “activity change, negative = growth inhibition” value is reported as -23.2%. In the case of `O=C1CCC/C=C/C[C@@H](CC(=O)N(CCO)Cc2ccccc2)C(=O)NC[C@H](c2ccccc2)O1`, the “activity change, negative = growth inhibition” value is reported as -25.4%. For `CCC1(C)Cc2c(sc3[nH]c(=S)n(Cc4ccccc4)c(=O)c23)CO1` (stereo not given), the Potency was 18.4 µM (active). For `Cc1nnc(-c2ccc(Oc3ccc(C)c(C)c3)c([N+](=O)[O-])c2)o1`, the Potency was 9.2 µM (active). For `C[C@]12CC[C@H](O)CC1=CCC1C2CC[C@@]2(C)C1CC[C@@H]2NC(=O)CCC(=O)O` (stereo not given in full), the “activity change, negative = growth inhibition” value was -8.9%. In the case of `O=C1CS(=O)CN1c1ccc(Oc2ccccc2)cc1` (stereo not given), the “activity change, negative = growth inhibition” value is reported as -20.1%. In the case of `CCNCCCNCCCNCCCNCC`, the Potency is reported as 3.76 µM (active). In the case of `O=C(CCc1nnc2ccc(NCCCN3CCCC3=O)nn12)NCc1ccccc1Cl`, the “activity change, negative = growth inhibition” value is reported as -18.4%.
